The target in assay [1] is T1, Aspartate--tRNA(Asp/Asn) ligase (Mycobacterium tuberculosis (strain ATCC 25618 / H37Rv)) (UniProt P9WFW3). Note: in the data most compounds retested in dose-response had high values.
T1 sequence (whole entry): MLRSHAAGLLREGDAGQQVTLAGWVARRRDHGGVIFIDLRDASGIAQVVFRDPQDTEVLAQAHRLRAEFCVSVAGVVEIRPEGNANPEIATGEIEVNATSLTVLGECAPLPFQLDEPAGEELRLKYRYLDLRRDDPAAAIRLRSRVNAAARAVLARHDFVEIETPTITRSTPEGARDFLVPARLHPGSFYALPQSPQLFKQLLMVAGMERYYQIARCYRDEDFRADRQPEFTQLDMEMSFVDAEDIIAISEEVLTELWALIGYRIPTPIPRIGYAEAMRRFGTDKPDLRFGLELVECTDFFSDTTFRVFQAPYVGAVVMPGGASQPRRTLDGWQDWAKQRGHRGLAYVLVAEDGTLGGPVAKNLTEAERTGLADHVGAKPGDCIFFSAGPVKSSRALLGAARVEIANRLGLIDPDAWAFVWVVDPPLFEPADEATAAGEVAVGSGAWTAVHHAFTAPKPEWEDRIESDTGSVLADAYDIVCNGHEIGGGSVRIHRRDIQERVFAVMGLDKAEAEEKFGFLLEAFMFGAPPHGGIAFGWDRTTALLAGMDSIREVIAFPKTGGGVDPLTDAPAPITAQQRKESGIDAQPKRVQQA
Put plainly: Assay for Asp RNA synthetase-1 from Mycobacterium tuberculosis. It counts as functional. More on the design: scale not given: direction of the effect not stated beside the values. As to conditions: 30 µM.

Assay [2] has as its target Shiga toxin 2 (Escherichia coli O157:H7) (UniProt P09385+P09386). Put plainly: E. coli 0.157:H7 Shiga Toxin SOP - stx2 screening assay. In kind it is functional. Also on record: scale not given: direction of the effect not stated beside the values. As to conditions: 30 µM.

As for `CN1CCN(C(=O)[C@@H]2CCO[C@@H]3CCN(c4ncccn4)C[C@@H]32)CC1`, the Percent Effect in assay [1] is 5.45%; in assay [2], -16.6%.
As for `CCc1ccc(CN2CC[C@H]3C[C@H](c4nnc(C)[nH]4)O[C@@H]3C2)o1`, the Percent Effect came to 0.228% in assay [1] and 1.93% in assay [2].
On the same counts, the results for `Cn1ncc2c(NCCC34CCCN3CCC4)nc(C3CCCC3)nc21` are 8.28% and -7.47%.
On the same counts, the results for `O=C(CCc1nccs1)N1CCN(c2ccc(Br)cn2)CC1` are 3.92% and 23.4%.
On the same counts, the results for `Cc1n[nH]c(C2CN(C(=O)c3cc(C4CC4)[nH]n3)CCO2)n1` (stereo not given) are 1.87% and 23.4%.
Consider `Cc1cc(C(=O)N2C[C@@H]3[C@@H](C2)OCC(=O)N3CC2CC2)no1`, for which the Percent Effect was 9.42% in assay [1] and -55.2% in assay [2].
On the same counts, the results for `CCCn1nc2c(cc1=O)CN(Cc1nc(CCOC)no1)CC2` are 16.9% and -17.7%.
`COCC1COCCC12CCN(C(=O)CCOc1ccccc1)CC2` (stereo not given): the Percent Effect in assay [1] was 1.23%; in assay [2], 0.928%.
Regarding `CNc1cc(CNC(=O)c2ccccc2)nc(-c2ccncc2)n1`, the Percent Effect was -4.09% in assay [1] and 11.3% in assay [2].
On the same counts, the results for `Cc1nc[nH]c1-c1nc2cc(S(=O)(=O)N3CCCC3)ccc2n1C` are 1.21% and 0.151%.
On the same counts, the results for `CS(=O)(=O)NC[C@]12COC[C@H]1CN(C(=O)c1ccccc1)C2` are -2.14% and -16.8%.
On the same counts, the results for `CC(C)Nc1nc(N2CCOCC2)nc2c1CN(Cc1ccoc1)CC2` are -5.4% and 4.99%.
Consider `COCCOc1ccc(NC(=O)N2CCCC2c2ccncc2)cn1` (stereo not given), for which the Percent Effect in assay [1] was 0%; in assay [2] it was 19%.
On the same counts, the results for `CCc1n[nH]c(C2CN(Cc3nccn3CC)CCO2)n1` (stereo not given) are 1.7% and -10.4%.
With `Cc1cn2nc(N3CCCC3Cn3nc(C)cc3C)sc2n1` (stereo not given), the Percent Effect is -7.52% in assay [1] and -1.2% in assay [2].
On the same counts, the results for `Cc1cc(C)n(CC2CN(Cc3nc(-c4ccoc4)no3)CCO2)n1` (stereo not given) are 5.71% and 28.8%.
Take `CNC(=O)[C@@H]1C[C@H]2CN(C(=O)c3ccco3)C[C@H]2N1C`: the results for the Percent Effect in assay [1] and in assay [2] were -1.4% and -6.39%, respectively.
On the same counts, the results for `Cc1cnn(CC2CN(CC(=O)N3CCc4ccccc43)CCO2)c1` (stereo not given) are -4.75% and -15.5%.
On the same counts, the results for `Cc1ccc(C(=O)Nc2cn[nH]c2)cn1` are 1.01% and 15.1%.
On the same counts, the results for `O=C(NCCS(=O)(=O)N1CCc2ccccc21)c1c(O)cc(F)cc1F` are -2.88% and 23%.
Consider `O=C(NCCN1CCCCC1)c1scnc1Cl`, for which the Percent Effect in assay [1] was -1.07%; in assay [2], 30.3%.
On the same counts, the results for `O=C1[C@H]2CC[C@H](CN(C3CSCCSC3)C2)N1Cc1cscn1` are 2.92% and -34.4%.
On the same counts, the results for `Cc1cnn(CC2CCCCN2Cc2nc(-c3ccoc3)no2)c1` (stereo not given) are 2.91% and 26.6%.
Turning to `Cc1cc(C(=O)NCc2cccnc2OC(C)C)no1`, the values for the Percent Effect in assay [1] and in assay [2] were -2.27% and 26.9%, respectively.
On the same counts, the results for `Cc1ccc(NC(=O)N2CCN(Cc3noc(C4CC4)n3)CC2)cc1` are -2.14% and -9.31%.
On the same counts, the results for `Cc1n[nH]c(C)c1C1CCCN1C(=O)CNC(=O)C(C)(C)C` (stereo not given) are 1.09% and -19.5%.
On the same counts, the results for `CN(C)CCCNC(=O)CNC(=O)N1CCc2c([nH]c3ccccc23)C1` are 4.82% and -42.4%.
For `Cc1nc(CN2C[C@@H]3CN(C(=O)c4ccnnc4)C[C@@H]3C2=O)cs1`, the Percent Effect is -3.71% in assay [1] and -1.02% in assay [2].
On the same counts, the results for `COc1cccc(CN2C[C@@H]3COC[C@]3(COCc3ccncc3)C2)c1` are 2.95% and 5.94%.
Take `Cc1cc(CNC(=O)C2CCCCN2C(=O)OC(C)(C)C)no1` (stereo not given): the Percent Effect stood at 0.607% in assay [1] and 10.5% in assay [2].
With `CN(CCn1cccn1)S(=O)(=O)N1CCCC1c1ccco1` (stereo not given), the Percent Effect in assay [1] stood at 4.31%; in assay [2], 20.4%.
On the same counts, the results for `CCn1cnnc1C1CCN(C(=O)c2ccc(C(=O)OC)s2)CC1` are -7.04% and 7.28%.
On the same counts, the results for `c1nc2n(n1)CC(NCc1csc(-c3ccsc3)n1)CC2` (stereo not given) are -1.92% and -23.2%.
On the same counts, the results for `CC(C)c1ncc2c(n1)CN(Cc1cccc(OCC(N)=O)c1)CC2` are 3.81% and 12.8%.
Turning to `CC(C)c1nc(CC(=O)Nc2nc(CN3CCCCCC3)cs2)cs1`, the Percent Effect is -0.836% in assay [1] and -37.6% in assay [2].
On the same counts, the results for `CN(Cc1cn2ccccc2n1)C1CCCN(c2cccnn2)C1` (stereo not given) are 3.45% and -72.8%.
On the same counts, the results for `O=C(Nc1nnc(C2CC2)s1)NC1CCN(Cc2ccccc2)C1` (stereo not given) are -0.344% and -174%.
On the same counts, the results for `Cc1noc(C)c1C(=O)N1CC[C@H]2C[C@@H](c3nccs3)O[C@@H]2C1` are 3.92% and 3.87%.
`COc1ccc(C(O)CNC(=O)Nc2cc(C)nn2C)cc1` (stereo not given): the values for the Percent Effect in assay [1] and in assay [2] were -1.41% and 26.8%, respectively.
On the same counts, the results for `COc1ccc(CNCC(C)Oc2ccccn2)cc1Br` (stereo not given) are -3.54% and -30.6%.
Regarding `CC(O)CN1CCN(C(=O)c2ccc(Br)o2)CC1` (stereo not given), the Percent Effect is -2.21% in assay [1] and 22.8% in assay [2].
On the same counts, the results for `CCN1CCN(C(=O)c2cnn(-c3ccccc3Cl)c2)CC1` are 0.83% and 16.9%.
On the same counts, the results for `CC(O)CNCc1ccc(OCc2ccc3c(c2)OCCO3)cc1` (stereo not given) are 1.08% and -37.4%.
On the same counts, the results for `c1ccc(CCN2CCN(c3ccc4nncn4n3)CC2)nc1` are 1.58% and -28.9%.
For `Cc1nc(C2CCCCN2C(=O)c2ccccc2)ncc1C(=O)N(C)C` (stereo not given), the Percent Effect was -6.63% in assay [1] and -5.42% in assay [2].
On the same counts, the results for `Cc1ccoc1-c1nnc(CNCCn2cccn2)o1` are 0.914% and -39.9%.
On the same counts, the results for `O=C(NCC1CCSCC1)N(CCCO)C1CCc2ccccc21` (stereo not given) are 6.01% and -37.4%.
Turning to `Cc1ncc(-c2ccnc(N3CCCCCC3)n2)c(-c2cccnc2)n1`, the Percent Effect is 7.25% in assay [1] and -25.4% in assay [2].
`CCc1cccc(NS(=O)(=O)c2cc3c(c(C(=O)O)c2)OCCO3)c1`: the Percent Effect in assay [1] was -2.26%; in assay [2], -33.5%.
On the same counts, the results for `Cc1ccc(S(=O)(=O)N2CCC3(CC(C(=O)NCC4CC4)=NO3)C2)cc1` (stereo not given) are 10.8% and 14.7%.

These data come from ChEMBL document CHEMBL3988442, “University of Dundee, Small-Polar-MMV Screening Library” (2021).
